This passage reports growth results from PubChem BioAssay (NCI).

The panel holds about 83,000 compounds, 20% with a hit somewhere; the sample as a whole holds those more often.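 In brief: 96-well plates, 48 h treatment, single concentration, percent growth endpoint.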 Values without a mark were called inactive. Active and inactive are the calls of the source. How the source made its calls: active means growth percent below 10; inactive means the rest.

Common to all, as to test: NCI-60 one-dose screen, 48 h (100 = growth as untreated, 0 = no growth, -100 = all killed)
Holding throughout (conditions): 10 µM unless noted

The test system of assay [1] is BT-549 breast.
Assay [2] relates to MDA-MB-435 melanoma.
Assay [3] has as its system SW-620 colon.
In assay [4] the test system is MCF7 breast.
The subject of assay [5] is HCT-116 colon.
For assay [6], the system named is HCC-2998 colon.
Assay [7] deals with KM12 colon.

On to `CC(C)NS(=O)(=O)c1cccc(-c2ccc3c4c(n(CCCN(C)C)c(=O)c3c2)-c2ccccc2C4=O)c1`, for which the growth in assay [1] was 95.6%; in assay [2], 92.9%; in assay [3], 57.4%; in assay [4], 38.8%; in assay [5] it was -66% (active); in assay [6], 96.8%. The growth in assay [7] is 93.9%.

Regarding `C[C@H]1[C@H](C)CC[C@]2(C(=O)OCCCC[P+](c3ccccc3)(c3ccccc3)c3ccccc3)CC[C@]3(C)C(=CC[C@@H]4[C@@]5(C)CC[C@H](OC(=O)C(Cl)Cl)C(C)(C)[C@@H]5CC[C@]43C)[C@H]12`, the growth is -87.1% (active) in assay [1]; -91.4% (active) in assay [2]; -71.3% (active) in assay [3]; -38.1% (active) in assay [4]; -89.2% (active) in assay [5]; -84.8% (active) in assay [6]. For the same compound, the growth in assay [7] is -85.7% (active).

As to `COc1ccc(/C(=N\O)c2cc(C)c(OC)c(C)c2)cc1O`, the growth was 19.3% in assay [1]; -23.8% (active) in assay [2]; 31% in assay [3]; 19.1% in assay [4]; 6.63% (active) in assay [5]; 26.2% in assay [6]. For the same compound, in assay [7], the growth was 14.8%.

Regarding `N#CCNc1ccc(C(=O)O)cc1`, the growth in assay [1] is 106%; in assay [2] it was 101%; in assay [3], 103%; in assay [4], 98.9%; in assay [5] it was 103%; in assay [6], 104%. Also, the growth in assay [7] is 105%.

For the compound `COc1cc2cc(c1Cl)N(C)C(=O)C[C@H](OC(=O)[C@H](C)N(C)C(=O)CCS)C[C@]1(C)O[C@H]1[C@H](C)[C@@H]1C[C@@](O)(NC(=O)O1)[C@H](OC)/C=C/C=C(\C)C2`, the growth in assay [1] was 21.9%; in assay [2] it was -16.4% (active); in assay [3], 18.5%; in assay [4], 11.4%; in assay [5], 2.39% (active); in assay [6], 8.58% (active). In addition, the growth in assay [7] is 16.1%.

In the case of `COc1ccccc1N1CCN(CCCOc2ccc(C(=O)/C=C3/C(=O)Nc4ccccc43)cc2)CC1`, the growth in assay [1] was 68.1%; in assay [2], 73%; in assay [3], 70.6%; in assay [4], 49.7%; in assay [5] it was 34.4%; in assay [6] it was 60.2%. In addition, in assay [7], the growth is 59.4%.

With `O=C1c2ccccc2C(=O)c2c1oc1c2c(=O)[nH]c2ccccc21`, the growth in assay [1] was 73.9%; in assay [2], 83.7%; in assay [3] it was 89.2%; in assay [4], 48.8%; in assay [5] it was 55.5%; in assay [6], 103%. In assay [7], the growth is 66.2%.

For the compound `Cc1cc(Nc2nc(SCc3ccc(C(=O)Nc4ccc(F)cc4N)cc3)nn3cccc23)n[nH]1`, the growth in assay [1] is 27%; in assay [2], 12.8%; in assay [3] it was 23.9%; in assay [4] it was 23.5%; in assay [5], 10.1%; in assay [6], 23.9%. Moreover, the growth in assay [7] was 7.02% (active).

Turning to `CS(=O)(=O)O[C@@H]1C(=O)N(c2cc3c4ccccc4ccc3c3ccccc23)[C@H]1c1ccc(F)cn1`, the growth is 44.6% in assay [1]; -26% (active) in assay [2]; 22.5% in assay [3]; 21.6% in assay [4]; 14.3% in assay [5]; 60.1% in assay [6]. Further, the growth in assay [7] was 23%.

For `CCOC(=O)c1sc(/N=C2\NC(=O)/C(=C/c3ccc(N4CCN(C)CC4)cc3)S2)nc1C`, the growth in assay [1] was 95%; in assay [2], 106%; in assay [3], 120%; in assay [4], 84%; in assay [5] it was 103%; in assay [6] it was 94.7%. The growth in assay [7] was 95.4%.

As to `N#Cc1c(-c2ccc(F)cc2)nc(N/N=C/c2cccc(O)c2)nc1N1CCOCC1`, the growth in assay [1] is 93.4%; in assay [2], 93.4%; in assay [3], 73.7%; in assay [4], 72.4%; in assay [5], 71%; in assay [6] it was 95.1%. In addition, the growth in assay [7] is 86%.

On to `COc1cccc(C(=O)OCCn2nc3c4c(cccc42)C(=O)c2ccccc2-3)c1O`, for which the growth in assay [1] was 52.8%; in assay [2] it was 6.92% (active); in assay [3], 20.9%; in assay [4] it was 18.4%; in assay [5] it was 29.6%; in assay [6], 80.3%. The growth in assay [7] is 29%.

Consider `CC(C)(C)c1ccc(O)c(Cc2cc(C(C)(C)C)ccc2O)c1`, for which the growth in assay [1] is 113%; in assay [2], 107%; in assay [3] it was 105%; in assay [4] it was 72.5%; in assay [5], 88.6%; in assay [6], 103%. For the same compound, the growth in assay [7] is 100%.

For `Cc1ccc(C2=N[C@H]3CCC[C@@H]3N(c3ccccc3)C(C(Cl)Cl)=N2)cc1`, the growth is 106% in assay [1]; 103% in assay [2]; 107% in assay [3]; 87% in assay [4]; 97.7% in assay [5]; 110% in assay [6]. In addition, in assay [7], the growth was 100%.

On to `O=C(Nc1cc(=O)[nH]c(=O)[nH]1)C(Cl)Cl`, for which the growth in assay [1] was 107%; in assay [2] it was 110%; in assay [3] it was 100%; in assay [4] it was 97.1%; in assay [5] it was 107%; in assay [6], 92.4%. For the same compound, the growth in assay [7] was 107%.

Take `Cc1ccc(C(=O)/C(=C/c2ccc([N+](=O)[O-])cc2)S(=O)Cc2ccccc2)cc1` (centres undefined): the growth in assay [1] was 45.8%; in assay [2] it was 19.7%; in assay [3] it was 2.41% (active); in assay [4] it was 1.83% (active); in assay [5], -59.2% (active); in assay [6], 74.8%. Further, the growth in assay [7] is 23.1%.

As to `COc1cc(NC(=O)COc2cc(C)nc3ccc(OC)cc23)cc(OC)c1`, the growth in assay [1] was 85.5%; in assay [2], 100%; in assay [3], 99.7%; in assay [4], 86.8%; in assay [5] it was 90.2%; in assay [6], 101%. In addition, the growth in assay [7] is 96.8%.

As to `CCOC(=O)C1=C(C)n2nc(CC#N)c(C#N)c2NC1c1ccc(Cl)cc1` (centres undefined), the growth was 92% in assay [1]; 100% in assay [2]; 97.5% in assay [3]; 90.2% in assay [4]; 101% in assay [5]; 99.9% in assay [6]. The growth in assay [7] is 85.4%.

Turning to `CC(C)C[C@H](C(=O)O)N(C)C(=O)[C@@H]1CCCN1C(=O)[C@H](C)OC(=O)[C@H](CCC(N)=O)NC(=O)[C@@H]1CCC(=O)N1`, the growth in assay [1] was 94.2%; in assay [2], 106%; in assay [3], 106%; in assay [4], 85.2%; in assay [5], 99.2%; in assay [6], 108%. The growth in assay [7] is 100%.

Consider `COc1ccc(Nc2nc(SCC(C)C)nc(-c3ccc(F)cc3)c2C#N)cc1`, for which the growth was 75.5% in assay [1]; 9.54% (active) in assay [2]; 47.9% in assay [3]; 29.1% in assay [4]; 35.7% in assay [5]; 92.8% in assay [6]. In addition, the growth in assay [7] was 44.4%.

As for `COc1ccc(Cc2nc(C#N)c(N3CCN(c4ccc(F)cc4)CC3)o2)cc1`, the growth is 94.5% in assay [1]; 84.6% in assay [2]; 97.7% in assay [3]; 79.7% in assay [4]; 78.2% in assay [5]; 93.8% in assay [6]. Besides, the growth in assay [7] is 78.8%.

As to `O=C1C(Cl)=C(NCCCN(CCCNC2=C(Cl)C(=O)c3ccccc3C2=O)C2=C(Cl)C(=O)c3ccccc3C2=O)C(=O)c2ccccc21`, the growth in assay [1] was 85.6%; in assay [2], -86.5% (active); in assay [3] it was 47.6%; in assay [4] it was -19.9% (active); in assay [5], 4.83% (active); in assay [6] it was 92.4%. Besides, the growth in assay [7] is 80.1%.

Regarding `COc1ccc(Sc2[nH]c(C(C)=O)c3ccccc23)cc1`, the growth in assay [1] was 50.1%; in assay [2] it was -23.4% (active); in assay [3] it was 58.6%; in assay [4] it was 57.5%; in assay [5] it was 65.3%; in assay [6], 70.2%. For the same compound, the growth in assay [7] was 37%.

Turning to `CCOC(=O)c1c(C)nc2c(c1N)/C(=C/c1ccc[nH]1)C(=O)N2Cc1ccc(C(F)(F)F)cc1`, the growth was 58.4% in assay [1]; 90.9% in assay [2]; 66% in assay [3]; 45.1% in assay [4]; 28.4% in assay [5]; 91.2% in assay [6]. Besides, the growth in assay [7] was 81.6%.

As to `CC(=O)OC[C@]12CC[C@@H](c3cn(Cc4ccc(Cn5cc([C@@H]6CC[C@]7(COC(C)=O)CC[C@]8(C)[C@H](CC[C@@H]9[C@@]%10(C)CC[C@H](OC(C)=O)C(C)(C)[C@@H]%10CC[C@]98C)[C@@H]67)nn5)cc4)nn3)[C@@H]1[C@H]1CC[C@@H]3[C@@]4(C)CC[C@H](OC(C)=O)C(C)(C)[C@@H]4CC[C@@]3(C)[C@]1(C)CC2`, the growth in assay [1] was 91.4%; in assay [2], 105%; in assay [3], 106%; in assay [4], 92.1%; in assay [5], 109%; in assay [6], 104%. Besides, in assay [7], the growth is 106%.

In the case of `N#CC(C#N)=C1NC(c2ccccc2)=C(c2ccccc2)C(c2ccccc2Cl)=C1C#N`, the growth is 86.2% in assay [1]; 114% in assay [2]; 110% in assay [3]; 97.1% in assay [4]; 94.1% in assay [5]; 99.5% in assay [6]. The growth in assay [7] was 113%.

Turning to `C=C1C(=O)O[C@H]2[C@H]1CC/C(COC(=O)CCC(=O)OC/C1=C/CC[C@@]3(C)O[C@H]3[C@H]3OC(=O)C(=C)[C@@H]3CC1)=C\CC[C@@]1(C)O[C@@H]21`, the growth in assay [1] is 67.1%; in assay [2], 44.5%; in assay [3], 5.48% (active); in assay [4] it was 12%; in assay [5], -43% (active); in assay [6], 93.8%. The growth in assay [7] is 85%.
